Molecules are shown by their SMILES. The campaign covered roughly 48,000 compounds. About 13,000 (27%) showed an effect of 50% or more. This is one part of the list.

The source of these data is ChEMBL document CHEMBL3988442, “University of Dundee, Small-Polar-MMV Screening Library” (2021).

This assay concerns Wolbachia pipientis. Briefly: Anti-Wolbachia Cell-Based Screen. In kind it is functional. Set-up: scale not given: in the data most compounds retested in dose-response had high values. The conditions noted are these: 5 µM.
Turning to `CCCN1CCCC2(CCN(Cc3noc(C4CCCC4)n3)C2)C1=O` (stereo unspecified), the “Percent Effect” value is on record as -0.09411%.

On to `Cc1nc(O)cc(CN2C[C@H](NC(=O)C3CCC3)[C@@H](C3CC3)C2)n1`, for which the “Percent Effect” value is listed as -31.53%.

Turning to `CCC(C)(C)C(=O)N1CCN(C2=NCC(C)S2)CC1` (stereo unspecified), the “Percent Effect” value was -0.6002%.

Turning to `COc1cc(CNC(=O)NCCCF)cc(Br)c1OC`, the “Percent Effect” value is recorded as -2.867%.

As to `Cc1cccc(Nc2nccnc2C2CCCN(CC(=O)N(C)C)C2)n1` (stereo unspecified), the “Percent Effect” value worked out at 110.8%.

In the case of `Cc1c(F)cccc1NC(=O)N(C(C)CS(C)(=O)=O)C1CC1` (stereo unspecified), the “Percent Effect” value was -14.75%.

For the compound `COc1cccc(CNC(=O)c2cccnc2N)c1`, the “Percent Effect” value is 120.4%.

On to `Cn1cc(CNc2ccc(F)c(N3CCCS3(=O)=O)c2)cn1`, for which the “Percent Effect” value is listed as -4.512%.

As to `CC(C)NC(=O)N1C[C@@H](F)[C@@H](OCc2nc3ccccc3o2)C1`, the “Percent Effect” value is on record as -6.815%.

As for `COCCC(=O)N1C[C@H]2CCC[C@@]2(COC)C1`, the “Percent Effect” value was 114%.

For `O=C(NCCO)c1ccn(-c2ccc3ccccn23)n1`, the “Percent Effect” value came to -13.14%.

For the compound `O=C(c1cscn1)N1CCC(Cc2cnc3[nH]ccc3c2)C1` (stereo unspecified), the “Percent Effect” value is on record as 91.07%.

In the case of `CC(C)N1CCC(C(=O)N2CCN(c3cccc(C(=O)O)c3)CC2)CC1`, the “Percent Effect” value was 106.6%.

As to `COc1ccc(OC)c(-n2cnnc2C)c1`, the “Percent Effect” value worked out at -0.7087%.

On to `Cn1cnc2c1C(COCC1CCOCC1)CN(C(=O)c1ccco1)C2.O=C(O)C(F)(F)F` (stereo unspecified), for which the “Percent Effect” value is given as -6.702%.

Regarding `O=C(NCc1cccnc1)[C@@H]1CC[C@@H]2[C@@H](CCN2c2ncccn2)O1.O=C(O)C(F)(F)F.O=C(O)C(F)(F)F`, the “Percent Effect” value is 3.562%.

As for `CCOc1ccc(CNCCCn2ccnc2)cc1Cl.Cl.Cl`, the “Percent Effect” value is recorded as 1.454%.

For `FC(F)(F)Sc1ccc(NCc2nnc(C3CC3)o2)cc1`, the “Percent Effect” value is on record as 4.65%.

With `O=C(NCCC1Cc2ccccc2C1)N1CCCC(O)C1` (stereo unspecified), the “Percent Effect” value came to -12.54%.

Regarding `CSc1ccc(CNC(=O)C2CC(=O)N(C(C)(C)C)C2)cc1` (stereo unspecified), the “Percent Effect” value is 13.09%.

Regarding `COc1cccc(N2CCC(CNC(=O)NCc3ccco3)C2)c1` (stereo unspecified), the “Percent Effect” value is listed as 2.217%.

Consider `O=C(C[S+]([O-])Cc1ccc(F)cc1Cl)NC1CCCC1` (stereo unspecified), for which the “Percent Effect” value is recorded as 9.339%.

Regarding `O=C(Cn1cnc2cc3c(cc21)OCCCO3)NC1CCCC1`, the “Percent Effect” value is listed as 88.37%.

As for `CCC(CO)NC(=O)Nc1ccc(OCC(F)(F)F)c(C)c1` (stereo unspecified), the “Percent Effect” value is reported as -12.14%.

For the compound `CCN(CC)S(=O)(=O)c1ccc(CNC(=O)c2cc(C)on2)cc1`, the “Percent Effect” value turned out to be 15.58%.

For the compound `CC(C)OCc1nn(C)c2c1CN(Cc1cccs1)CC2.O=CO`, the “Percent Effect” value is recorded as 90.1%.

Regarding `CCOCCn1c(=O)[nH]c2cc(C(=O)N(C)CCc3cn[nH]c3)ccc21`, the “Percent Effect” value is -12.36%.

Turning to `Cc1ccc(NC2CCN(C(=O)COc3cccc(F)c3)CC2)nn1`, the “Percent Effect” value was determined as 99.48%.

As for `O=C(NCC1CCS(=O)(=O)C1)c1ccco1` (stereo unspecified), the “Percent Effect” value is on record as 88.86%.

With `Cc1csc2c(C3CCN(C(=O)Cn4cncn4)CC3)nc(C)n12`, the “Percent Effect” value was 67.21%.

For the compound `Cc1ccc(-c2cc(-c3nc(CN4CCN(C)CC4)no3)n[nH]2)cc1`, the “Percent Effect” value is on record as -2.901%.

`O=C(c1cc2c(s1)CCC2)N1CCC(c2ccncc2)CC1`: the “Percent Effect” value is recorded as 202.7%.

For `CC(C)c1noc(Cn2ncn3cccc3c2=O)n1`, the “Percent Effect” value is listed as -11.32%.

`OC1CCN(c2ccccc2NCc2nc(-c3cccs3)no2)CC1`: the “Percent Effect” value is 8.395%.

For the compound `CCC(OC)C(=O)N1CCC2(CC1)c1nc[nH]c1CCN2S(C)(=O)=O` (stereo unspecified), the “Percent Effect” value amounted to -9.741%.

Take `CCn1ccnc1CN(C)Cc1nc(Cc2ccccc2F)no1`: the “Percent Effect” value is -2.902%.

For `CSc1ncccc1C(=O)N1C[C@H]2CC[C@@H]1CN(C(C)=O)C2`, the “Percent Effect” value was 3.365%.

Regarding `COc1ccc(CN2CCN(CCn3ccnc3)CC2)cc1F`, the “Percent Effect” value worked out at 154.2%.

Turning to `Fc1ccc(-c2nnc(CN3CCOC(Cn4cncn4)C3)o2)cc1` (stereo unspecified), the “Percent Effect” value is listed as -1.88%.

With `CC(C)=CCN1CCN(S(=O)(=O)c2cn(C)cn2)[C@H]2CS(=O)(=O)C[C@H]21`, the “Percent Effect” value is -6.169%.

Regarding `CC(C)c1nn(C)c(Cl)c1CNCC(O)c1cccc(F)c1.Cl` (stereo unspecified), the “Percent Effect” value is 10.68%.

Regarding `CC(CNC(=O)c1cccnc1Oc1cccnc1)N(C)C` (stereo unspecified), the “Percent Effect” value came out at -15.37%.

Turning to `Cc1cc(=O)[nH]c(-n2nc(C)c(CCC(=O)NCc3cccs3)c2C)n1`, the “Percent Effect” value came out at 127.2%.

On to `CC(C)CN1CC(C(=O)NCc2cccnc2-n2cccn2)CC1=O` (stereo unspecified), for which the “Percent Effect” value was 126%.

Consider `COCCN(C(=O)c1cc(-c2ccc(C)s2)[nH]n1)C1CC1`, for which the “Percent Effect” value is 0.109%.

For the compound `COc1cc(C)nc(N2CCN(C(=O)CCn3cc(C)cn3)CC2)n1`, the “Percent Effect” value is given as -7.08%.

As to `O=C1CCC2(CCCN(C(=O)Cc3ccccn3)C2)N1` (stereo unspecified), the “Percent Effect” value is on record as -49.82%.

Turning to `O=C(c1cccc2[nH]ccc12)N1CCC2(CCOC2)C1` (stereo unspecified), the “Percent Effect” value came out at -0.4242%.

As for `CCc1nn(C)c(CC)c1CNC(=O)Nc1cccc2c1CCN2C`, the “Percent Effect” value is -5.732%.

Consider `CC(NCCn1cccn1)c1cc(F)ccc1F` (stereo unspecified), for which the “Percent Effect” value was 17.19%.

With `CC(C)CO[C@H]1CN(S(=O)(=O)c2cn(C)cn2)[C@@H]2CCCO[C@H]12.O=C(O)C(F)(F)F`, the “Percent Effect” value was -4.682%.
